# Results from PubChem BioAssay (NCATS).
# Where “and” joins values, the source holds several entries; their conditions need not be identical. Equal entries are not always repeated. Inconclusive results are not listed. Where a call stands in place of a potency, no number is given. Calls of active or inactive are those of the source. Unless noted, the call rests on the fitted dose curve; in most records, active means well fitted curve in the direction sought with a large enough effect; inconclusive means small, poorly fitted or top-dose-only effect, or another doubt; inactive means no such curve, though single readings can be large; an effect the other way counts as inactive or inconclusive.
# How the values were obtained:
# [1] = Cell Viability - Hek293 (AID 427;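 active means compounds whose dose-response curve shows a full or clear partial loss of cell viability, called from curve shape rather than a numeric limit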;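 further: potency means the concentration at half of the fitted maximal effect; cells exposed to compound for 40 hours at 37 °C before reading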); conditions: qHTS
# Method in brief: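 HEK293 cells in complete medium were exposed to compound for 40 hr at 37 °C, then cellular ATP was read by CellTiter-Glo luminescence. Data were normalized to DMSO (basal) and 100 uM tamoxifen (100% inhibition), and AC50 came from Hill fits.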
# [2] = Cell Viability - N2a (AID 540); conditions: N2a mouse neuroblastoma cell viability; activity change, negative = cytotoxicity: at 92.2 µM (top of the series); further: nearly all actives have a fitted effect of over 45% in size
# Method in brief: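 Luminescent ATP signal (CellTiter-Glo, 20 min at room temperature) served as the viability read-out after N2a cells were treated with compounds for 40 hours at 37 °C. Concentration-response data were fitted to the Hill equation for AC50.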
# [3] = Cell Viability - SH-SY5Y (AID 544); conditions: SH-SY5Y neuroblastoma cell viability; viability change, negative = cytotoxic: at 92.2 µM (top of the series); further: nearly all actives have a fitted effect of over 55% in size; further: potency means the concentration at half of the fitted maximal effect
# Method in brief: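 Luminescent ATP read-out (CellTiter-Glo) measures loss of viable SH-SY5Y neuroblastoma cells after 40 hr compound exposure at 37 °C. AC50 values derive from standard Hill modelling of qHTS concentration-response data.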
# [4] = Cellular Toxicity (caspase-3) SHSY5Y (AID 657); conditions: SH-SY5Y caspase-3 activation, DMSO zero, 10 µM staurosporine = 100%; series mostly up to 91.7 µM
# Method in brief: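 Luminescent caspase-3/7 readout (aminoluciferin release) in SH-SY5Y cells after 16 h compound exposure in complete medium. Activity scaled between DMSO basal and 10 uM staurosporine as 100%; concentration-response fitted to Hill equation for AC50.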
# [5] = Cellular Toxicity (caspase-3) H-4-II-E (AID 663); conditions: H-4-II-E rat hepatoma; Potency: caspase-3 activation; series mostly up to 92.2 µM;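 further: cells exposed to compound for 16 hr before readout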
# Method in brief: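 Rat hepatoma H-4-II-E cells (1500/well) plated 5 hr, then exposed to compound titrations for 16 hr at 37 °C. Caspase-Glo 3/7 luminescence read after 20 min at RT; data normalized to DMSO and 100 uM tamoxifen, AC50 from Hill fits.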
# [6] = Cellular Toxicity (caspase-3) NIH 3T3 (AID 666); conditions: NIH 3T3 caspase-3 activation, apoptosis/toxicity; series mostly up to 92.2 µM;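 further: caspase signal read after 16 h compound exposure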
# Method in brief: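 Luminescence from aminoluciferin released by caspase-3/7 cleavage of a peptide substrate served as read-out. Mouse fibroblast NIH 3T3 cells were exposed to compounds over a concentration range for 16 hours, and AC50 values came from standard Hill modelling.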
# [7] = Cell Viability - LYMP2-001 (AID 921); conditions: LYMP2-001 lymphoblastoid cell viability; series mostly up to 92.2 µM;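 further: cells exposed to compound for 24 h at 37 °C; nearly all actives have a fitted effect of over 70% in size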
# Method in brief: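 CellTiter-Glo luminescence (intracellular ATP) after 24 hr compound exposure at 37 C, 2500 lymphoblastoid cells/well in complete medium. AC50 fitted with standard Hill equation; tetraoctylammonium bromide positive control.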
# [8] = Cell Viability - LYMP2-009 (AID 968); conditions: LYMP2-009 lymphoblastoid cell viability; series mostly up to 92.2 µM;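 further: cells exposed to compound for 24 h at 37 °C; nearly all actives have a fitted effect of over 55% in size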
# [9] = Cell Viability - LYMP2-006 (AID 978); conditions: LYMP2-006 lymphoblastoid cell viability, qHTS; series mostly up to 92.2 µM;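 further: cells exposed to compound for 24 hours; nearly all actives have a fitted effect of over 60% in size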
# Method in brief: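 qHTS, 1536-well; 2500 cells/well, 5 hr 37 C; cpd 24 hr 37 C; CellTiter-Glo 30 min RT; luminescence. Tetraoctylammonium bromide pos. ctrl. AC50 via Hill eqn.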
# [10] = molecular target: Vitamin D3 receptor (Homo sapiens) (UniProt P11473); assay: qHTS assay for small molecule antagonists of vitamin D receptor signaling (AID 588541; calls by dose curve;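 further: receptor activated by calcitriol during compound treatment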); conditions: HEK293T VDR-UAS-bla, beta-lactamase ratio, antagonist mode; series mostly up to 76.7 µM
# Method in brief: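 VDR-UAS-bla HEK293T cells in 2% charcoal-stripped FBS were stimulated with 1-alpha,25-dihydroxyvitamin D3 (3 nM final) plus compound for 16 h at 37 C. The beta-lactamase CCF4 readout was normalized to 50 nM agonist and DMSO, and Hill fits gave IC50.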
# [11] = qHTS assay for small molecule agonists of retinoid X receptor alpha signaling (AID 588544; calls by dose curve); conditions: HEK293T RXRa-UAS-bla, beta-lactamase reporter, 18 h; 530 nm emission
# [12] = molecular target: Retinoic acid receptor RXR-alpha (Homo sapiens) (UniProt P19793); assay: as above; conditions: HEK293T RXRa-UAS-bla, beta-lactamase reporter, 18 h; series mostly up to 76.7 µM
# [13] = molecular target: Thyroid hormone receptor beta (Homo sapiens) (UniProt P10828); assay: qHTS assay for small molecule antagonists of thyroid hormone receptor beta signaling (AID 588547; active means well fitted inhibition curve with a large enough effect in the signal ratio, with a control signal flat, not every such curve was filed as active; the % refers to the signal ratio;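 further: cells stimulated with 0.4 nM T3 agonist during compound exposure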); conditions: TR-UAS-bla HEK293, beta-lactamase ratio, antagonist mode, 18 h
# Method in brief: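 TR-UAS-bla GripTite HEK293 cells in 2% charcoal/dextran FBS medium; compounds 0.59 nM to 92 uM with T3 at 0.4nM final, 18 h at 37 C. Beta-lactamase read by CCF4 fluorescence (460/530 nm); Hill fits gave IC50 and efficacy.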
# [14] = qHTS assay for small molecule disruptors of the mitochondrial membrane potential - 1 hr assay (AID 651754; calls by dose curve; further: nearly all actives have a fitted effect of over 35% in size); conditions: series mostly up to 92.2 µM
# Method in brief: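 HepG2, 2,000 cells/well, overnight attachment; cpd or DMSO 1 hr, 37C/5% CO2; Mito-MPS dye 30 min, 37C; fluorescence monomer (490/535) and aggregate (540/590).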
# [15] = qHTS assay for small molecule disruptors of the mitochondrial membrane potential - 5 hr assay (AID 651755; calls by dose curve; further: nearly all actives have a fitted effect of over 40% in size); conditions: JC-1-type ratio dye; series mostly up to 92.2 µM
# Method in brief: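 HepG2 cells (2,000/well), attached overnight, exposed to compound 5 hr at 37C, then Mito-MPS dye 30 min. Fluorescence read for monomers (490/535 nm) and aggregates (540/590 nm).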
# [16] = molecular target: Nuclear receptor ROR-gamma (Homo sapiens) (UniProt P51449); assay: qHTS assay for small molecule antagonists of the retinoid-related orphan receptor gamma (ROR-gamma) signaling pathway (AID 651802); conditions: ROR-gamma antagonist cell reporter assay; series mostly up to 92.2 µM;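 further: CHO cells with doxycycline-induced ROR-gamma expression; luciferase reporter luminescence driven by ROR response element; nearly all actives have a fitted effect of over 60% in size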
# Method in brief: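 CHO, TET-inducible ROR + RORE-LUC reporter, 1536-well qHTS. Compound pinned, doxycycline added, 16hr 37C/5% CO2. ONE-Glo, 30 min RT, luminescence; signal drop scored as antagonism.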
# [17] = qHTS assay for small molecule agonists of the antioxidant response element (ARE) signaling pathway measured by Nrf2-dependant transcriptional activity - cell viability counter screen (AID 720653; active means well fitted curve in the direction sought with a large enough effect in the repeat runs; an effect the other way counts as inactive or inconclusive); conditions: ARE-bla HepG2 viability, CellTiter-Glo ATP luminescence, 16 h; stronger effect = lower value
# Method in brief: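 ARE-bla HepG2 cells treated with compounds for 16 h at 37C; this counter screen measures viability as intracellular ATP by CellTiter-Glo luminescence after 30 min at room temperature.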
# [18] = qHTS assay for cell viability of HEK293 cells (AID 743288); conditions: ATP luminescence (CellTiter-Glo), 18 h, stronger effect = lower value; further: nearly all actives have a fitted effect of over 50% in size
# Method in brief: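 Environmental chemicals tested in qHTS format against parental HEK293 cells; 18 h treatment, 37 C; read-out ATP luminescence (CellTiter-Glo), 30 min RT development.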
# [19] = Cellular Toxicity (caspase-3) Mesangial (AID 660); conditions: mesangial cells, normalized: DMSO 0%, 100 µM tamoxifen 100%; series mostly up to 91.7 µM;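 further: combined caspase 3 and 7 activity read by Caspase-Glo luminescence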
# Method in brief: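 Mesangial cells, 1000/well, 5 h settle at 37 °C; compound 16 h, 37 °C; Caspase-Glo 3/7 reagent 20 min RT; luminescence. Norm.: DMSO = 0%, tamoxifen 100 uM = 100%. AC50, Hill fit.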
# [20] = MultiTox-Fluor Cytotoxicity Assay - LYMP1-002 - Dead Cells (AID 960); conditions: LYMP1-002 lymphoblastoid cells, dead-cell protease fluorescence; series mostly up to 46.1 µM; further: nearly all actives have a fitted effect of over 60% in size
# Method in brief: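 LYMP1-002 cells 2500/well; 5 hr 37 C pre-incubation; compound 16 hr 37 C; MultiTox-Fluor reagent 60 min RT; dead-cell fluor Ex/Em 485/520. Norm. to DMSO (0%) vs 15 uM tetraoctylammonium bromide (100%); Hill AC50.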
# Chain of Nuclear receptor ROR-gamma (Homo sapiens) (P51449 whole entry, looked up): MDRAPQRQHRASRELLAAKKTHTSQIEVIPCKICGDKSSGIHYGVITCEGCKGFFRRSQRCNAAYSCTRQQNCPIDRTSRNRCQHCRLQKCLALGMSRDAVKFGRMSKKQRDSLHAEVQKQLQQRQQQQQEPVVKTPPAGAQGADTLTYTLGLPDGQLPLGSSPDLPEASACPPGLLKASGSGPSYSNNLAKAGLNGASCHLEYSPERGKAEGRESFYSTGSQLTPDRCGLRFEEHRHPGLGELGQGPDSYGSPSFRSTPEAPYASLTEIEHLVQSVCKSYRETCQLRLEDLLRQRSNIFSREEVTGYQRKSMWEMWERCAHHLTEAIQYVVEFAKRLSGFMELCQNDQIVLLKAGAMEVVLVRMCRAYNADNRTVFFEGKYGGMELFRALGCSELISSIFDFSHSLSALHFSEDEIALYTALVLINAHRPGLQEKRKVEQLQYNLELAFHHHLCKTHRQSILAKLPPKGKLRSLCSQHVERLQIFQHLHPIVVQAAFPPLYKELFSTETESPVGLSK
# Chain of Vitamin D3 receptor (Homo sapiens) (P11473 whole entry, looked up): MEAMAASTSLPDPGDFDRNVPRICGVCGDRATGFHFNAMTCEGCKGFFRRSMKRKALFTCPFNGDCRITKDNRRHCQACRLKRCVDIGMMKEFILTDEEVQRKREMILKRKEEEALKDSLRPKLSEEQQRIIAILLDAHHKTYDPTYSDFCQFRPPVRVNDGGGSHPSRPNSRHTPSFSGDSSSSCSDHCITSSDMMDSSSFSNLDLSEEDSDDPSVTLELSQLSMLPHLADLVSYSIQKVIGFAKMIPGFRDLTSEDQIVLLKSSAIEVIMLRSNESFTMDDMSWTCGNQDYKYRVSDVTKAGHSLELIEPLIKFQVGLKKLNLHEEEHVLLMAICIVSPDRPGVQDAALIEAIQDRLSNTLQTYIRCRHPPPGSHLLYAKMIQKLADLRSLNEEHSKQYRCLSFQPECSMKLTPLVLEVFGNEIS
# Chain of Retinoic acid receptor RXR-alpha (Homo sapiens) (P19793 whole entry, looked up): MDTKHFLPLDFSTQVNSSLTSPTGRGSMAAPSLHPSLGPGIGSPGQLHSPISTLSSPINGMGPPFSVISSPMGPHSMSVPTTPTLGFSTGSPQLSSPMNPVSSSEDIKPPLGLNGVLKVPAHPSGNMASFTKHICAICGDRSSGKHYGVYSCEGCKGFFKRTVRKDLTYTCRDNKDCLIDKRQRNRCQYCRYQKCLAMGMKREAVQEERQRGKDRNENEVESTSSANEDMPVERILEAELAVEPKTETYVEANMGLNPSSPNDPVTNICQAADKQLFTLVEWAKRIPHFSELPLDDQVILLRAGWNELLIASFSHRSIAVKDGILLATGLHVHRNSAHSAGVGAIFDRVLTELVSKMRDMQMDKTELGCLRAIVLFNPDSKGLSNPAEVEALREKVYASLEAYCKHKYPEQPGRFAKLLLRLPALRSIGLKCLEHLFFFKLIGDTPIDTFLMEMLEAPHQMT
# Chain of Thyroid hormone receptor beta (Homo sapiens) (P10828 whole entry, looked up): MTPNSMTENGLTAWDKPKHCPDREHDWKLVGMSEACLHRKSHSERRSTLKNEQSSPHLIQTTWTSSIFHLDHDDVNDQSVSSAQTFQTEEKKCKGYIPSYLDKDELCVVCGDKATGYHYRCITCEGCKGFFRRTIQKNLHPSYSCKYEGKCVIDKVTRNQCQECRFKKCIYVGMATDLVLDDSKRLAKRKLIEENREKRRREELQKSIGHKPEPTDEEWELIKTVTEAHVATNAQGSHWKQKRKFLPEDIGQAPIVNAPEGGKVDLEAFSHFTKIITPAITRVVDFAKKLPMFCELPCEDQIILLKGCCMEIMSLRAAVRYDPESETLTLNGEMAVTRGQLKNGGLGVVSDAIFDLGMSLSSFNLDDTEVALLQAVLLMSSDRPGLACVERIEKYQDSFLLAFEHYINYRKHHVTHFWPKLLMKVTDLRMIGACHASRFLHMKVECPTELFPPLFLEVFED
SMILES,Potency [1],Potency [2],Potency [3],outcome [4],Potency [5],Potency [6],Potency [7],Potency [8],Potency [9],outcome [10],max response [11],outcome [12],activity change % (negative = inhibition) [13],Potency [14],Potency [15],Potency [16],max response [17],max response [18],outcome [19],Potency [20]
CCCCNC(=O)n1c(NC(=O)OC)nc2ccccc21,> 92 µM (inactive),inactive,6.31 µM (active),inactive,inactive,inactive,inactive,inactive,inactive,inactive,14.8%,inactive,-13.8% (inactive) and -24% (inactive),inactive,inactive,inactive,2.42% (inactive) and 7.38% (inactive),-16.4% (inactive) and -17.6% (inactive),–,–
N#CCBr,> 92 µM (inactive),inactive,inactive,inactive,inactive,inactive,–,inactive,–,inactive,-6.36%,inactive,11.7% (inactive),inactive,inactive,inactive,-10.6% (inactive),-4.55% (inactive),inactive,inactive
C=CCO,> 92 µM (inactive),inactive,inactive,inactive,inactive,inactive,–,inactive,inactive,–,-10.3%,inactive,–,inactive,inactive,–,1.93% (inactive),9.9% (inactive),inactive,–
CCBr,> 92 µM (inactive),inactive,inactive,inactive,inactive,inactive,–,inactive,–,inactive,-3.72%,inactive,-4.65% (inactive),inactive,inactive,inactive,-4.15% (inactive),-3.34% (inactive),inactive,inactive
O=P(OCCCl)(OCCCl)OCCCl,> 92 µM (inactive),inactive,inactive,inactive,inactive,inactive,inactive,inactive,–,inactive,-20%,inactive,2.42% (inactive),inactive,inactive,inactive,4.31% (inactive),-2.52% (inactive),inactive,inactive
Nc1cc(Cl)cc(C(=O)O)c1Cl,> 92 µM (inactive),inactive,inactive,inactive,inactive,inactive,inactive,inactive,inactive,inactive,-12.3% and -7.66%,inactive,-1.41% (inactive),inactive,inactive,inactive,–,10.5% (inactive) and -2.29% (inactive),inactive,inactive
Cl/C=C/CCl,> 92 µM (inactive),inactive,inactive,inactive,inactive,–,inactive,inactive,inactive,inactive,-6.27%,inactive,-4.73% (inactive),inactive,inactive,inactive,-1.22% (inactive),2.26% (inactive),inactive,inactive
